Reference: PubChem BioAssay (EPA / NIEHS)
Values joined by “and” are separate entries in the source; they are usually repeats but may differ in a detail not shown here. Equal entries are not always repeated. More than one record can exist for a structure, and the calls need not agree. Active and inactive are the calls of the source. The calls were made as follows: active = hit-call score of the fitted dose curve at least 0.9, where 1 is the maximum; inactive = score below 0.9.

What follows are compounds tested against Cytochrome P450 2C18 (Homo sapiens) (UniProt P33260) (assay: NVS_ADME_hCYP2C18: NovaScreen (NVS) CYP450-related Enzyme Activity (ADME) Assay for human CYP2C18 (AID 2283103)).
Description: NVS_ADME_hCYP2C18 is a biochemical, single-readout assay that uses extracted gene-proteins in a cell-free assay. Measurements were taken 0.5 hour after chemical dosing in a 96-well plate.NVS_ADME_hCYP2C18 is one of one assay component(s) measured or calculated from the NVS_ADME_hCYP2C18 assay. It is designed to make measurements of enzyme activity, a form of enzyme reporter, as detected with fluorescence intensity signals by Fluorescence technology.Data from the assay component NVS_ADME_hCYP2C18 was analyzed into 1 assay endpoint. This assay endpoint, NVS_ADME_hCYP2C18, was analyzed in the positive analysis fitting direction relative to Acetonitrile as the negative control and baseline of activity. Using a type of enzyme reporter, loss-of-signal activity can be used to understand changes in the enzymatic activity as they relate to the gene CYP2C18. Furthermore, this assay endpoint can be referred to as a primary readout, because this assay has produced multiple assay endpoints where this one serves a enzymatic activity function. To generalize the intended target to other relatable targets, this assay endpoint is annotated to the cyp intended target family, where the subfamily is xenobiotic metabolism.
Binding assays used specific radioligands (tritiated, iodinated) with non-radioactive competitive displacement ligands in agonist or antagonist protocols (as indicated) and various reference compounds and inhibitors to titrate specific binding to receptors and transporters. Most enzyme assays (CYPs, kinases, phosphatases, proteases, HDACs) used recombinant protein and specific substrates (fluorescence mostly, some colorimetric and radioactive) and inhibitors, followed by a biochemical separation of substrate and product. All assays for the biochemical HTS were initially run in duplicate at a single concentration (10 uM for CYP450 assays and 25 uM for all others). Assay-chemical combinations meeting a pre-defined threshold (e.g., 30% inhibition and other criteria defined below) were then run in singleton concentration-response format with maximum concentration of 20 uM for CYPs and 50 uM for all others. Each assay was run with positive and negative controls, and concurrent controls on every plate. The follow-up (secondary) screen tested active chemical-pairs in concentration series, as well as a few additional assays not tested in the primary screen, some selected negative inactives, and several cases re-run in the concentration series for confirmatory purposes.

Sequence of Cytochrome P450 2C18 (Homo sapiens) (P33260 whole entry, looked up): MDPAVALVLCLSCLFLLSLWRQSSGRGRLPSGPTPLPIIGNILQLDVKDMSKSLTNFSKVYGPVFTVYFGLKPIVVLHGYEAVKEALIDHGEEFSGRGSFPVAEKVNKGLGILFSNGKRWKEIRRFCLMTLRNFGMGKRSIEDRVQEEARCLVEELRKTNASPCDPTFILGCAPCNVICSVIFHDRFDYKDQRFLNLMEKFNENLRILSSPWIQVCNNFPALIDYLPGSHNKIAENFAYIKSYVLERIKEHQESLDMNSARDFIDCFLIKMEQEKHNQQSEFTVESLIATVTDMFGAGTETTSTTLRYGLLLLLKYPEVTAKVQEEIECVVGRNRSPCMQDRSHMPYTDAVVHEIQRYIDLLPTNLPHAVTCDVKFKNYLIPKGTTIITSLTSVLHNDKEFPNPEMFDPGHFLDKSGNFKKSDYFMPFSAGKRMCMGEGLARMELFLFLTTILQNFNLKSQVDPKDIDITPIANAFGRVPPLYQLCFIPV

Compound	AC50	outcome
CCCCOCCOCCOCc1cc2c(cc1CCC)OCO2	4.47 µM (active)	–
CC(=O)[C@H]1CC[C@H]2[C@@H]3CCC4=CC(=O)CC[C@]4(C)[C@H]3CC[C@]12C	7.03 µM (active) and 2.27 µM (active)	inactive
Oc1ccc(C(c2ccc(O)cc2)C(Cl)(Cl)Cl)cc1	0.668 µM (active)	–
S=C(S)NCCNC(=S)S.[Mn+2].[S-]C([S-])=NCCN=C([S-])[S-].[Zn+2]	–	inactive
CCCCC(CC)CN1C(=O)C2C3C=CC(C3)C2C1=O (stereo unspecified)	4.81 µM (active)	–
C=CCOC(Cn1ccnc1)c1ccc(Cl)cc1Cl (stereo unspecified)	0.427 µM (active)	–
CCN(CC)CCOc1ccc(C(=C(Cl)c2ccccc2)c2ccccc2)cc1	11.4 µM (active) and 4.62 µM (active)	–
S=C([S-])NCCNC(=S)[S-].[Mn+2]	10 µM (active)	–
CC(=O)O[C@]1(C(C)=O)CC[C@H]2[C@@H]3C=C(Cl)C4=CC(=O)[C@@H]5C[C@@H]5[C@]4(C)[C@H]3CC[C@@]21C	6.86 µM (active)	inactive
CC(C)(C)[C@@H](O)[C@@H](Cc1ccc(Cl)cc1)n1cncn1	5.35 µM (active)	–
CCCCC(CC)COC(=O)c1ccccc1C(=O)O (stereo unspecified)	–	inactive
N#CSCSc1nc2ccccc2s1	2.72 µM (active)	–
CCOC(=O)NCCOc1ccc(Oc2ccccc2)cc1	4.5 µM (active)	–
COC(=O)CSc1cc(N=c2sc(=O)n3n2CCCC3)c(F)cc1Cl	–	inactive
CC(C)[C@@H](C(=O)O[C@@H](C#N)c1cccc(Oc2ccccc2)c1)c1ccc(Cl)cc1	–	inactive
O=c1c(-c2ccc(O)cc2)coc2cc(O)cc(O)c12	–	inactive
C[C@]12CC[C@@H]3c4ccc(O)cc4CC[C@H]3[C@@H]1CC[C@@H]2O	9.57 µM (active)	–
CSC(=O)c1cccc2nnsc12	3.8 µM (active)	–
C#C[C@]1(O)CC[C@H]2[C@@H]3CCc4cc(O)ccc4[C@H]3CC[C@@]21C	1.46 µM (active) and 1.72 µM (active)	inactive
Cc1nn(C)c(Oc2ccccc2)c1C=NOCc1ccc(C(=O)OC(C)(C)C)cc1	–	inactive
C#CCOC(=O)[C@@H](C)Oc1ccc(Oc2ncc(Cl)cc2F)cc1	2.13 µM (active)	–
CC(C)(c1ccc(O)cc1)c1ccc(O)cc1	6.12 µM (active) and 7.43 µM (active)	–
CCCCCOC(=O)COc1cc(N2C(=O)C3=C(CCCC3)C2=O)c(F)cc1Cl	–	inactive
